Where “and” joins values, the source holds several entries; their conditions need not be identical. Identical values can stand only once. Results filed as inconclusive are left out. A call without a number means that no potency is given here. Calls of active or inactive are those of the source. Calls follow the shape of the dose curve; as a rule, active = well fitted curve in the direction sought with a large enough effect; inconclusive = small, poorly fitted or top-dose-only effect, or another doubt; inactive = no such curve, though single readings can be large; an effect the other way counts as inactive or inconclusive. Peptide text beside a SMILES is read from it.
Legend:
[1] = biological target: Metallo-beta-lactamase type 2 (Klebsiella pneumoniae) (UniProt C7C422); assay: qHTS to identify inhibitors of the New Delhi Metallo-beta-lactamase (NDM): assay validation screen against the NCATS LOPAC Collection (AID 1794843);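 also: nitrocefin turnover by NDM-1 measured as 485 nm absorbance at plateau; series mostly up to about 38 µM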
In short: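 NDM-1 at 2 nM final in 50 mM HEPES pH 7.0 with 1 uM ZnSO4 and 0.01% Tween20 was preincubated with library compounds in DMSO. Nitrocefin (50 uM stock) was then added, and absorbance at 485 nm was read at the kinetic plateau.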

[2] = biological target: Glutathione peroxidase 1 (Homo sapiens) (UniProt P07203); assay: Primary qHTS Assay for Inhibitors of Recombinant Selenoprotein Glutathione Peroxidase 1 (GPX1) (AID 1845191); also: nearly all actives have a fitted effect of over 65% in size; also: potency is read from the fitted curve at half-maximal effect
In short: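 Recombinant GPX1 (10 nM final) was preincubated with compound for 30 min at room temperature, then reacted with 1 mM GSH, 0.5 mM CHP, 0.5 mM NADPH and 100 nM glutathione reductase; NADPH fluorescence (340/450 nm) was read at 0 and 15 min.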

[3] = biological target: Phospholipid hydroperoxide glutathione peroxidase GPX4 (Homo sapiens) (UniProt P36969); assay: Primary qHTS Assay for Inhibitors of Recombinant Selenoprotein Glutathione Peroxidase 4 (GPX4) (AID 1845192); also: nearly all actives have a fitted effect of over 65% in size; also: potency is read from the fitted curve at half-maximal effect
In short: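 GR-coupled readout: 100 nM GR, 1 mM GSH, 0.5 mM NADPH; NADPH fluorescence (ex 340/em 450 nm) read at t=0 and after 15 min RT. GPX4 200 nM, preincubated 30 min with compound; substrate 0.5 mM CHP.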

[4] = Quantitative High-Throughput drug screen in 47 multiple myeloma cell lines against the NCATS MIPE library collection: FR4_PLB cell viability assay (AID 1918924; also: nearly all actives have a fitted effect of over 35% in size; also: potency is read from the fitted curve at half-maximal effect)
In short: (§1)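 Viability readout: CellTiter-Glo luminescence following 5 min room-temperature incubation with reagent. Prior exposure: 48 h, 37C, humidified 5% CO2, 500 cells per well.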

[5] = Quantitative High-Throughput drug screen in 47 multiple myeloma cell lines against the NCATS MIPE library collection: Delta47_JCRB cell viability assay (AID 1918925; also: nearly all actives have a fitted effect of over 45% in size; also: potency is read from the fitted curve at half-maximal effect)
In short: (§2)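 Steps: seed 500 cells per well; pin-transfer MIPE 4.0 library; incubate 48 h at 37C, 5% CO2, humidified; add CellTiter-Glo, 5 min room temperature; read luminescence.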

[6] = Quantitative High-Throughput drug screen in 47 multiple myeloma cell lines against the NCATS MIPE library collection: EJM_DSMZ cell viability assay (AID 1918926; also: nearly all actives have a fitted effect of over 30% in size; also: potency is read from the fitted curve at half-maximal effect)
In short: as §2

[7] = Quantitative High-Throughput drug screen in 47 multiple myeloma cell lines against the NCATS MIPE library collection: AMO1_DSMZ cell viability assay (AID 1918927; also: nearly all actives have a fitted effect of over 30% in size; also: potency is read from the fitted curve at half-maximal effect)
In short: as §2

[8] = Quantitative High-Throughput drug screen in 47 multiple myeloma cell lines against the NCATS MIPE library collection: ARP1_JJKsccF8 cell viability assay (AID 1918928; also: nearly all actives have a fitted effect of over 40% in size; also: potency is read from the fitted curve at half-maximal effect)
In short: (§3)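 Myeloma cells, 500 per well, were exposed to MIPE 4.0 drugs by pin transfer for 48 h at 37 °C, 5% CO2. Viability was read as ATP luminescence with CellTiter-Glo, normalised to DMSO-only (100%) and medium-only (0%) wells.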

[9] = Quantitative High-Throughput drug screen in 47 multiple myeloma cell lines against the NCATS MIPE library collection: ARD_JJKsccE7 cell viability assay (AID 1918929; also: potency is read from the fitted curve at half-maximal effect)
In short: as §2

[10] = Quantitative High-Throughput drug screen in 47 multiple myeloma cell lines against the NCATS MIPE library collection: Karpas620_DSMZ cell viability assay (AID 1918959); also: nearly all actives have a fitted effect of over 30% in size; also: potency is read from the fitted curve at half-maximal effect
In short: as §1

[11] = Quantitative High-Throughput drug screen in 47 multiple myeloma cell lines against the NCATS MIPE library collection: KMM1_JCRB cell viability assay (AID 1918960); also: nearly all actives have a fitted effect of over 30% in size; also: potency is read from the fitted curve at half-maximal effect
In short: as §3

[12] = Quantitative High-Throughput drug screen in 47 multiple myeloma cell lines against the NCATS MIPE library collection: JIM3_ECACC cell viability assay (AID 1918963; also: nearly all actives have a fitted effect of over 35% in size; also: potency is read from the fitted curve at half-maximal effect)
In short: as §1

[13] = Quantitative High-Throughput drug screen in 47 multiple myeloma cell lines against the NCATS MIPE library collection: INA6_PLB cell viability assay (AID 1918965; also: nearly all actives have a fitted effect of over 55% in size; also: potency is read from the fitted curve at half-maximal effect)
In short: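 Approved and investigational drugs from MIPE 4.0 were added by pin tool to 500 cells per well. After 48 hours at 37C, ATP-based CellTiter-Glo luminescence indicated remaining viability.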

[14] = Quantitative High-Throughput drug screen in 47 multiple myeloma cell lines against the NCATS MIPE library collection: JJN3_DSMZ cell viability assay (AID 1918966; also: potency is read from the fitted curve at half-maximal effect; nearly all actives have a fitted effect of over 50% in size)
In short: as §2

[15] = Quantitative High-Throughput drug screen in 47 multiple myeloma cell lines against the NCATS MIPE library collection: KHM11_PLB cell viability assay (AID 1918962); also: nearly all actives have a fitted effect of over 35% in size; also: potency is read from the fitted curve at half-maximal effect
In short: as §1

[16] = biological target: Luciferin 4-monooxygenase (Photinus pyralis) (UniProt P08659); assay: Primary firefly luciferase (FLuc) qHTS assay for identification of artifact compounds. (AID 1845220); also: nearly all actives have a fitted effect of over 60% in size
In short: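 Reaction readout was CCD-imaged luminescence, taken 5 min after adding 10 nM purified firefly enzyme to compound-treated wells holding 10 uM luciferin and ATP in pH 7.6 buffer.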

[17] = system: Nanoluciferase (engineered Oplophorus gracilirostris luciferase); assay: Primary Nanoluciferase (NLuc) qHTS assay for identification of artifact compounds. (AID 1845222);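 also: NLuc secreted into diluted conditioned medium of S16 cells; series mostly up to about 54 µM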
In short: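 Concentration-response data were obtained by luminescence after 5 min with Nano-Glo substrate at 1:100. The enzyme was diluted S16 NLuc-expressing cell medium, preincubated with compound for 15 min at RT. Curves were fitted with a 4-parameter Hill model.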

[18] = Quantitative High-Throughput drug screen in 47 multiple myeloma cell lines against the NCATS MIPE library collection: JIM1_ECACC cell viability assay (AID 1918964; also: potency is read from the fitted curve at half-maximal effect)
In short: as §2

[19] = Primary redox qHTS assay for identification of artifact compounds. (AID 1845223)
In short: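 Amplex Red (25 uM) and HRP (250 mU/mL) in HBSS, with compounds for 15 min, then 250 uM DTT for 30 min, room temperature, dark. Fluorescence 525/598 nm read; normalized to DMSO and 10 uM DA3003; Hill fit.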

Sequence of Metallo-beta-lactamase type 2 (Klebsiella pneumoniae) (C7C422 whole entry, looked up): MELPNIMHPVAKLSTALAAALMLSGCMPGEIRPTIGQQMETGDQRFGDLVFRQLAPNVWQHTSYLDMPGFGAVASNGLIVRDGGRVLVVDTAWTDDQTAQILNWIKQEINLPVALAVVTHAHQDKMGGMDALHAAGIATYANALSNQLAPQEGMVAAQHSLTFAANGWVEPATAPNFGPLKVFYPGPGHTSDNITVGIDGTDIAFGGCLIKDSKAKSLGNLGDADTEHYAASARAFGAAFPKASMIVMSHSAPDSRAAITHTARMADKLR
Sequence of Glutathione peroxidase 1 (Homo sapiens) (P07203 whole entry, looked up): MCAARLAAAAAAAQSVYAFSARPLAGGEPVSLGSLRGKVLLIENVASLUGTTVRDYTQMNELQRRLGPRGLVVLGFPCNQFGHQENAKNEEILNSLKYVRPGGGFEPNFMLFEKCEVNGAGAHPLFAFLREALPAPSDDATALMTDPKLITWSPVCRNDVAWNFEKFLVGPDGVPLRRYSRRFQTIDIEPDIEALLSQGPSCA
Sequence of Phospholipid hydroperoxide glutathione peroxidase GPX4 (Homo sapiens) (P36969 whole entry, looked up): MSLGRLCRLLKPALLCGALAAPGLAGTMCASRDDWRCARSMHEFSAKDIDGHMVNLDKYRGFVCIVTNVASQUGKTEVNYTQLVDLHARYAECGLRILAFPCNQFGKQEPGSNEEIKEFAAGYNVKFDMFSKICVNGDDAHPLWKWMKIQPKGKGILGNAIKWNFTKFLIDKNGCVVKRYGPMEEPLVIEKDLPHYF

Structure (SMILES) | outcome [1] | Potency [2] | Potency [3] | Potency [4] | Potency [5] | Potency [6] | Potency [7] | Potency [8] | Potency [9] | Potency [10] | Potency [11] | Potency [12] | Potency [13] | Potency [14] | Potency [15] | Potency [16] | outcome [17] | Potency [18] | outcome [19]
Nc1nc(N)c(N=O)c(OCC2CCCCC2)n1 | inactive | inactive | inactive | 18.7 µM (active) | 4.18 µM (active) | 10.5 µM (active) | 13.2 µM (active) | 14.8 µM (active) | 5.26 µM (active) | 13.2 µM (active) | 6.62 µM (active) | 9.35 µM (active) | 5.26 µM (active) | 16.6 µM (active) | – | – | – | – | –
O=c1ccc2ccc(O)c(O)c2o1 | inactive | inactive | inactive | inactive | 6.62 µM (active) | – | – | – | inactive | 23.5 µM (active) | – | – | – | 16.6 µM (active) | 11.8 µM (active) | – | – | – | –
Cc1cccc(-c2[nH]ncc2-c2ccc3ncccc3n2)n1 | inactive | inactive | inactive | 0.118 µM (active) | – | inactive | inactive | inactive | inactive | inactive | – | inactive | – | – | – | – | – | – | –
O=C1c2ccccc2-c2n[nH]c3cccc1c23 | inactive | inactive | inactive | inactive | – | 0.0017 µM (active) | 20.9 µM (active) | – | 1.18 µM (active) | inactive | – | inactive | 20.9 µM (active) | – | – | – | – | – | –
CC(=O)Nc1ccc(O)cc1 | – | inactive | inactive | – | – | – | – | – | – | – | – | – | – | – | – | – | – | – | –
CCC(C)(Oc1ccc(C2(c3ccc(OC(C)(CC)C(=O)O)cc3)CCCCC2)cc1)C(=O)O (stereo unspecified) | – | inactive | inactive | inactive | inactive | inactive | inactive | – | inactive | – | inactive | inactive | – | – | inactive | inactive | inactive | – | –
COC(=O)[C@H](Cc1ccccc1)NC(=O)[C@@H](N)CC(=O)O (H-Asp-Phe-OMe) | – | inactive | inactive | inactive | inactive | inactive | inactive | inactive | inactive | inactive | inactive | inactive | inactive | – | inactive | – | – | inactive | –
O=C(O)CCNC(=O)c1ccc(N=Nc2ccc(O)c(C(=O)O)c2)cc1 | – | inactive | inactive | inactive | inactive | inactive | – | inactive | inactive | – | inactive | inactive | inactive | – | – | – | – | – | –
CC[C@]1(O)C[C@H]2CN(CCc3c([nH]c4ccccc34)[C@@](C(=O)OC)(c3cc4c(cc3OC)N(C=O)[C@H]3[C@@](O)(C(=O)OC)[C@H](OC(C)=O)[C@]5(CC)C=CCN6CC[C@]43[C@@H]65)C2)C1 | – | inactive | inactive | inactive | 0.0047 µM (active) | – | 0.372 µM (active) | 0.003 µM (active) | 0.0662 µM (active) | 0.0166 µM (active) | 0.0469 µM (active) | – | – | 0.0935 µM (active) | – | – | – | 0.0209 µM (active) | –
Cc1cc2c(s1)Nc1ccccc1N=C2N1CCN(C)CC1 | – | 16.1 µM (active) | inactive | inactive | inactive | inactive | inactive | inactive | – | – | inactive | inactive | – | – | – | inactive | inactive | inactive | inactive
Cc1cc(C2CCCCC2)n(O)c(=O)c1 | – | inactive | inactive | 6.62 µM (active) | 6.62 µM (active) | 16.6 µM (active) | 7.43 µM (active) | 9.35 µM (active) | 9.35 µM (active) | 8.33 µM (active) | 9.35 µM (active) | 8.33 µM (active) | 6.62 µM (active) | 18.7 µM (active) | 4.69 µM (active) | – | – | 3.32 µM (active) | –
O=C(OC1C[C@H]2CC[C@@H](C1)[N+]21CCCC1)C(O)(c1ccccc1)c1ccccc1 (stereo partly specified) | – | inactive | inactive | inactive | – | inactive | inactive | inactive | – | – | inactive | inactive | – | – | inactive | inactive | inactive | inactive | inactive
OC(CN1CCN(c2cccc(Cl)c2)CC1)C(c1ccccc1)c1ccccc1 (stereo unspecified) | – | inactive | inactive | inactive | – | inactive | – | – | inactive | – | inactive | inactive | – | – | – | inactive | inactive | – | inactive
CCOC(=O)C1=C[C@@H](OC(CC)CC)[C@H](NC(C)=O)[C@@H](N)C1 | – | inactive | inactive | inactive | inactive | inactive | inactive | inactive | inactive | inactive | – | inactive | inactive | – | – | – | – | – | –
CC1Cc2ccccc2N1NC(=O)c1ccc(Cl)c(S(N)(=O)=O)c1 (stereo unspecified) | – | inactive | inactive | inactive | inactive | inactive | – | inactive | – | – | – | inactive | inactive | – | – | – | – | – | –
Cc1cc(=O)oc2cc(O)ccc12 | – | 18 µM (active) and 4.09 µM (active) | 12.8 µM (active) and 1.61 µM (active) | inactive | – | inactive | inactive | inactive | inactive | – | inactive | inactive | inactive | – | 0.0662 µM (active) | – | – | – | –
Oc1ccc(OCc2ccccc2)cc1 | – | inactive | inactive | inactive | – | inactive | inactive | 18.7 µM (active) | inactive | inactive | – | inactive | – | – | – | – | – | inactive | –
Nc1ccn([C@@H]2O[C@H](CO)[C@@H](O)C2O)c(=O)n1 (stereo partly specified) | – | inactive | inactive | inactive | inactive | inactive | inactive | – | 8.33 µM (active) | – | inactive | inactive | – | – | – | – | – | 4.18 µM (active) | –
Cc1ncc([N+](=O)[O-])n1CC(C)O (stereo unspecified) | – | inactive | inactive | inactive | – | inactive | inactive | inactive | inactive | – | inactive | – | – | – | – | – | – | – | –

— PubChem BioAssay (NCATS)
